{"source": "PubChem BioAssay (EPA / NIEHS)", "note": "Records with an inconclusive call do not appear. The source made the active and inactive calls. Rule for the calls: active = hit-call score of the fitted dose curve at least 0.9, where 1 is the maximum; inconclusive = response in the unintended direction; inactive = score below 0.9."}
{"target": "Cellular tumor antigen p53 (Homo sapiens) (UniProt P04637)", "sequence (P04637 whole entry, looked up)": "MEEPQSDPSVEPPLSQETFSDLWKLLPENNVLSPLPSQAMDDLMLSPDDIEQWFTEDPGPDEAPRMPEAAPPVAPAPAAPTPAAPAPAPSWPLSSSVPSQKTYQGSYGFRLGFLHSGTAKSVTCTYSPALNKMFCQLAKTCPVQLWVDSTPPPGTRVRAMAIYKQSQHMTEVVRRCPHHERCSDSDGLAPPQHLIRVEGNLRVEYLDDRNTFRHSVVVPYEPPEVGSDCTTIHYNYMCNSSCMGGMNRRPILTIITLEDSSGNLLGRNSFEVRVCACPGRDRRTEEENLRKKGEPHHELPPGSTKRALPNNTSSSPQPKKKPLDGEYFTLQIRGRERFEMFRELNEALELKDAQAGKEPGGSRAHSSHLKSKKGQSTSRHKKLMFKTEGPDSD", "assay": "TOX21_p53_BLA_p4_ratio: Tox21 HCT-116 p53 Agonism Beta-lactamase Assay, Ratio, Phase 4 (AID 2283601)", "procedure,_shortened": "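Signal is the blue/green (460nm/530nm) ratio of cleaved versus uncleaved CCF4-AM substrate, read after 2 h substrate loading. Cells were HCT116 carrying the p53-responsive beta-lactamase reporter, dosed 16 h at 37C, 5% CO2; CellTiter-Glo measured in parallel.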"}
{"smiles": "CC(=O)CCCCn1c(=O)c2c(ncn2C)n(C)c1=O", "outcome": "inactive"}
{"smiles": "O=c1[nH]ncc2ccccc12", "outcome": "inactive"}
{"smiles": "NC(Cc1ccc(Cl)cc1)C(=O)O", "note": "(stereo not drawn)", "outcome": "inactive"}
{"smiles": "Cc1ccccc1CNc1ncnc2c1ncn2[C@@H]1O[C@H](CO)[C@@H](O)[C@H]1O", "outcome": "inactive"}
{"smiles": "N#Cc1ccc(C(=O)O)cc1", "outcome": "inactive"}
{"smiles": "CC(C)CCOC(=O)c1ccc(N(C)C)cc1", "outcome": "inactive"}
{"smiles": "Cc1ccc(C2(O)CCN(CCCC(=O)c3ccc(F)cc3)CC2)cc1", "outcome": "inactive"}
{"smiles": "NC12CC3CC(CC(C3)C1)C2", "outcome": "inactive"}
{"smiles": "Cc1ccc(Cl)cc1N", "outcome": "inactive"}
{"smiles": "CC(=O)SC[C@@H](Cc1ccccc1)C(=O)NCC(=O)OCc1ccccc1", "outcome": "inactive"}
{"smiles": "CCC(=O)OCC(=O)[C@@]1(OC(=O)CC)[C@@H](C)C[C@H]2[C@@H]3CCC4=CC(=O)C=C[C@]4(C)[C@@]3(F)[C@@H](O)C[C@@]21C", "outcome": "inactive"}
{"smiles": "COC(=O)c1ccccc1C(=O)c1ccc(OCCN2CCCCC2)cc1", "outcome": "inactive"}
{"smiles": "O=C(O)/C=C/C(O)c1ccc(Cl)cc1", "note": "(stereo not drawn)", "outcome": "inactive"}
{"smiles": "COC(C)(OC)OC", "outcome": "inactive"}
{"smiles": "N#C[C@@H]1C[C@@H]2C[C@@H]2N1C(=O)[C@@H](N)C12CC3CC(CC(O)(C3)C1)C2", "outcome": "inactive"}
{"smiles": "Nc1c(CC(=O)O)cccc1C(=O)c1ccc(Br)cc1", "outcome": "inactive"}
{"smiles": "COc1ccc2[nH]c(S(=O)Cc3ncc(C)c(OC)c3C)nc2n1", "note": "(stereo not drawn)", "outcome": "inactive"}
{"smiles": "Oc1cccc2cc3cccc(O)c3c(O)c12", "outcome": "inactive"}
